Hsp90 Hop PPI = changes Hsp90-Hop TPR2A binding signal, up or down; actives 0.44% (n = 71,000); Potency, µM (titrated, usually from 57 µM); AlphaScreen TPR2A-His6 binding biotin-Hsp90 C-terminal peptide; active means well fitted curve in either direction with a large enough effect; inconclusive means small, poorly fitted or top-dose-only effect, or another doubt
PK Bst = pyruvate kinase (B. stearothermophilus) modulation; purified pyruvate kinase, luminescence ATP production; ribose 5-phosphate activator present at AC10; Potency, µM; actives 1.2% (n = 51,000); AID 361; in the data active means potency below about 11 µM; inconclusive means mostly about 12 µM to 25 µM;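 the screen sought inhibitors and activators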
ERK AVP inh = inhibitors of vasopressin-stimulated ERK signaling pathway. HEK293-V1b, vasopressin-stimulated pERK AlphaScreen. Potency, µM (top dose mostly 57.5 µM), actives largely listed as inhibitors. actives 0.99% (n = 72,000); further: nearly all actives have a fitted effect of over 55% in size
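Overnight-seeded V1b-HEK293 cells in 1% FBS got compound, then vasopressin (25 nM final, 5 min, 37C), then lysis buffer. AlphaScreen detection of phospho-ERK; activity normalized to basal and full-stimulation controls.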
Luciferase inh = firefly luciferase inhibition; P08659; purified firefly luciferase, luminescence, 8 min; Potency, µM (series often up to 57.1 µM), usual class: inhibitors; actives 2.2% (n = 72,000); further: nearly all actives have a fitted effect of over 40% in size
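Here, luciferase activity is measured as luminescence following an 8 min room-temperature reaction at 10 uM ATP, pH 7.2. Every library sample is titrated.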
Tau fil binding = binders of human tau filaments; P10636; actives 2% (n = 71,000); Potency, µM (doses to about 57.1 µM); AID 596; recombinant tau filaments, thioflavin S fluorescence, 15 h; filaments grown with octadecylsulfate alongside compound;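 further: actives lower thioflavin S fluorescence by blocking filaments or displacing dye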
Target sequence (P10636 whole entry, looked up): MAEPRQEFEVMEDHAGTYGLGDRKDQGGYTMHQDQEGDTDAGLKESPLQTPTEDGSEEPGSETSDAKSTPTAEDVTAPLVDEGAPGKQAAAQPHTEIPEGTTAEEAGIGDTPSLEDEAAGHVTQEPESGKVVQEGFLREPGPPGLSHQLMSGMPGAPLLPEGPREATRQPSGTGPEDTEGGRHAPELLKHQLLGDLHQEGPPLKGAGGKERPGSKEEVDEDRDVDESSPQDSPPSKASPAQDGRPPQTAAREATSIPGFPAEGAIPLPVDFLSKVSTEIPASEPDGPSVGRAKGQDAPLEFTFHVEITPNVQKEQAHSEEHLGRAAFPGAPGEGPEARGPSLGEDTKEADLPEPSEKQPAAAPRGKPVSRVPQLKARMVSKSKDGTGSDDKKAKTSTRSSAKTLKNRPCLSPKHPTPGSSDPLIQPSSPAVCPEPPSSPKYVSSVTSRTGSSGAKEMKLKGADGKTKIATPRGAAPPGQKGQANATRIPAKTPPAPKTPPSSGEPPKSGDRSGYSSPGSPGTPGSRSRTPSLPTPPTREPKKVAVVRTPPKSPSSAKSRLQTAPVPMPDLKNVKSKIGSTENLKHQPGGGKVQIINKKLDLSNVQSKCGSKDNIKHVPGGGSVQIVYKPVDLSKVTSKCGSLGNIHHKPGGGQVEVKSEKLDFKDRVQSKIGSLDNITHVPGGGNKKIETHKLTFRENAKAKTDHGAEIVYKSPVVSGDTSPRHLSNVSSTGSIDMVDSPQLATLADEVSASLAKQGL
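Recombinant tau protein (human, 1 uM final) plus 30 uM ODS in HEPES pH 7.4 with NaCl, DTT and thioflavine S. Compound present from the start; fluorescence at 510 nm after 15 h, 37 C.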
15-hLO inh = inhibitors of human 15-lipoxygenase (ALOX15); P16050; purified 15hLO-1, xylenol orange hydroperoxide absorbance; Potency, µM (series often up to 57.1 µM), most hits filed as inhibitors; actives 1.4% (n = 74,000); further: nearly all actives have a fitted effect of over 55% in size
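40 nM 15hLO-1 + cpd, 15 min RT; start w/ 50 uM AA (final), 6 min RT; stop/detect w/ 200 uM XO + 300 uM Fe(II) in 50 mM H2SO4, 30 min; A573/A405. Buffer 25 mM Hepes pH 7.5, 0.01% Triton X-100. No-enzyme wells as negative control.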
A number is an active result; – = inactive; ? = inconclusive; · = no result shown; [ ] = another dose, or the depositor's remark. Only some compounds are listed: those with a hit (about 6.1% of all), similar ones and a draw of the others. Unless noted, the call rests on the fitted dose curve; in most records, active means well fitted curve in the direction sought with a large enough effect; inconclusive means small, poorly fitted or top-dose-only effect, or another doubt; inactive means no such curve, though single readings can be large; an effect the other way counts as inactive or inconclusive.

SMILES	Hsp90 Hop PPI	PK Bst	ERK AVP inh	Luciferase inh	Tau fil binding	15-hLO inh
O=C1C2=C(Nc3ccccc3SC2c2ccco2)c2ccccc21 (stereo not given)	?	·	?	–	4µM	?
Cc1cc(N2CCCCC2)n2nc(C)c(-c3ccccc3)c2n1	?	–	–	–	–	–
COC(=O)C1C(=O)C2=C(CC1C)NC(C)=C(C(=O)OCCOc1ccccc1)C2c1ccc(C)o1 (stereo not given)	–	–	–	–	–	–
Oc1ccc(CN2CCCc3ccccc32)c2cccnc12	3.16µM	–	?	–	–	–
COCCn1c(C)cc(C(=O)CSc2nc3ccccc3c(=O)[nH]2)c1C	–	–	–	–	–	?
O=[N+]([O-])c1ccc(-c2nc(-c3ccc(F)cc3)c(-c3ccncc3)[nH]2)cc1	·	·	20µM	·	·	–
CC(C)Nc1nc(C#N)nc(NC(C)C)n1	?	–	?	–	12.6µM	–
O=C(Nc1ccc2nc(-c3ccccc3)oc2c1)c1ccco1	–	?	–	–	–	–
CC(=O)OC1CCC2(C)C(=CC=C3C2CCC2(C)C3CCC2C(C)/C=C/C(C)C(C)C)C1(C)C (stereo not given)	·	·	–	·	·	–
Cc1cccc(-n2ncc3c(NC(C)C)ncnc32)c1	–	·	·	13µM	–	–
CC(C)C[C@@H](CC(=O)N[C@@H](CCC(=O)O)CC(=O)O)NC(=O)[C@@H]1CCCC[C@H]1NC(=O)C[C@@H](NC(=O)C[C@H](Cc1ccccc1)NC(=O)[C@@H]1CNCC[C@H]1N)C(C)C	?	·	·	·	–	·
CN(C)c1ncc2nc(-c3ccc(F)cc3)c(=O)n(Cc3cccs3)c2n1	–	·	–	–[11.4 µM]	–	–
Cc1ccc(Cl)cc1	–	·	–	·	–	–
COc1ccccc1Cn1c(-c2ccco2)nc2nc3ccccc3nc21	–	–	–	3.16µM	15.8µM	–
O=C(O)c1c[nH]c2cc(OCc3ccccc3)ccc2c1=O	–[11 µM]	·	–[11.5 µM]	–[11.4 µM]	–[11.4 µM]	–[11.4 µM]
Clc1ccc(-n2ncc3c(NCc4ccco4)ncnc32)cc1	·	7.6	·	4µM	·	·
O=C(c1cnn2c(C(F)(F)F)cc(-c3ccco3)nc12)N1CCCCCC1	–	·	–	–	?	–
Cn1cc(-c2nc3cnc(N4CCNCC4)nc3n(C3CC3)c2=O)c2ccccc21	–	·	?	–[11.4 µM]	–	–
Clc1ccccc1-c1cc(NCc2ccccc2)ncn1	–	·	25µM	–[2.29 µM]	–	?
Cc1cc(C(=O)Nc2sc3c(c2C#N)CCC3)no1	–	·	–	16µM	–	–
O=C(Oc1ccccc1)N1CCC2(CCCN(c3ccc(-c4ccccc4)cc3)C2)CC1	–	·	–	–[11.4 µM]	–	–
CCNc1nc(-c2ccc(Cl)cc2)cs1	–	10.1	–	12.6µM	–	?
COc1ccc(NC(=O)Nc2cc(C)ccc2OC)cc1	?	–	?	–	–	–
COc1ccc2[nH]c(=O)c(CN(Cc3ccco3)Cc3nnnn3Cc3ccccc3)cc2c1	–	·	–	–	–	?
O=C(Nc1ccc(N2CCN(C(=O)c3ccc(Cl)cc3)CC2)cc1)c1cccnc1	–	?	?	–	10µM	–
SMILES	Hsp90 Hop PPI	PK Bst	ERK AVP inh	Luciferase inh	Tau fil binding	15-hLO inh
N=c1c(S(=O)(=O)c2ccccc2)cc2c(=O)n3ccccc3nc2n1Cc1ccco1	–	–	–	–	–	–
OCc1nc2ccccc2n1CC(O)Cn1ccc2ccccc21 (stereo not given)	–	–	15.8µM	–	–	–
Cc1ccc(-c2nc3cc(C)ccc3o2)cc1	–	·	–	0.398µM	–	–
COc1ccc(N2CCN(C(=O)C(Cc3ccccc3)n3cccc3)CC2)cc1 (stereo not given)	?	·	25µM	–	13µM	25µM
CCOCCCn1c(=N)c(C(=O)NCc2ccc3c(c2)OCO3)cc2c(=O)n3ccccc3nc21	–	–	?	–	5µM	–
COc1ccc(C(=O)N2CCC3(CC2)CCN(c2cccc(-c4ccccc4)c2)CC3)cc1	–	·	?	–[11.4 µM]	–	–
COc1ccc(CNc2ccnc(-c3ccoc3)n2)c(OC)c1	–	·	?	–[2.29 µM]	–	–
CN1Cc2cc(C(=O)c3cc(Cl)cc(CSc4ncccn4)c3O)cnc2NC1=O	–	–	–	–	15.8µM	–
CS(=O)(=O)c1ccc2nc(NC(=O)c3cccs3)sc2c1	–	2.21	–	1µM	–	–
O=C(/C=C/c1ccc(O)c(O)c1)OCCc1ccccc1	·	·	–	·	·	0.5µM
Cc1cc(C)n(-c2ccc(C(=O)Nc3ccc4c(c3)OCCO4)cc2)n1	–	–	–	13µM	–	–
O=C(O)[C@@H]1CCCN1	–[11 µM]	·	–[11.5 µM]	–[11.4 µM]	–[11.4 µM]	–[11.4 µM]
N=c1c2c(-c3ccccc3)c(-c3ccccc3)n(Cc3ccco3)c2ncn1Cc1ccco1	?	·	?	–	–	25µM
O=C1CC(Nc2ccc(N3CCOCC3)cc2)C(=O)N1c1ccccc1F (stereo not given)	–	·	·	–	–	20µM
CS(=O)(=O)c1ccc(CNC(=O)[C@H]2C[C@@H]2[C@H](NP(=O)(c2ccccc2)c2ccccc2)c2ccccc2)cc1	–	·	–	·	–	·
CC(=O)Cc1nsc(NC(=O)c2ccccc2)n1	–	–	–	–	–	–
CNc1nc(-c2ccccc2C)nc2ccccc12	–	·	–	–[2.29 µM]	–	?
O=C(NCc1ccccn1)c1ccc(CS(=O)(=O)Cc2ccc(Cl)cc2)o1	–	–	–	–	–	–
CN1[C@@H]2CC(OC(=O)[C@@H](CO)c3ccccc3)C[C@@H]1[C@H]1O[C@H]12 (stereo not given in full)	–[11 µM]	·	–[11.5 µM]	–[11.4 µM]	–[11.4 µM]	–[11.4 µM]
C[C@@H](c1ccccc1)N1C(=O)[C@H]2[C@@H]3[C@H](O)C=CC(=O)[C@H]3CC[C@H]2C1=O	·	·	–[11.5 µM]	–[11.4 µM]	·	–[11.4 µM]
COC(=O)CC(=O)CSc1nc2c(cc1C#N)CCC2	–	·	–	–	–	–
Cn1c(-c2ccccc2)cnc1SCc1nc2ccccc2c(=O)[nH]1	–	–	–	5µM	–	–
O=C(Nc1ccc2c(c1)OCO2)OCc1ccccc1	–	·	–	12.6µM	–	–
O=C(O)CN(CCN(CC(=O)O)CC(=O)O)CCN(CC(=O)O)CC(=O)O	–	·	–	–	–	–
CCOc1cc(NC(=O)c2ccco2)c(OCC)cc1NC(=O)Cc1cccc(OC)c1	?	–	–	–	10µM	?
CCCn1c(-c2ccc(OC)cc2)nc2nc3ccccc3nc21	–	–	–	–	–	–
CC(C)[C@@H](C(=O)O)N1C(=O)c2ccccc2C1=O	–[11 µM]	·	–[11.5 µM]	–[11.4 µM]	–[11.4 µM]	–[11.4 µM]
COc1ccc(CCNC(=O)C2CCC(CNc3c(N4CCCC4)c(=O)c3=O)CC2)cc1OC (stereo not given)	·	·	·	·	·	–

Bioassay records deposited in PubChem by National Center for Advancing Translational Sciences (NCATS).
